Assay outcomes: PubChem, Sanford-Burnham Center for Chemical Genomics
CF NFkB block = blocks PAF-induced NF-kB reporter in cystic fibrosis cells; KKLEB NF-kB-GFP reporter, GFP fluorescence overnight; inhibition, % at 5 µM; actives 0.86% (n = 360,000); AID 588850;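 active means at least 50% inhibition at 5 µM, scaled per plate between neutral and stimulator controls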;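 further: PAF is a Pseudomonas aeruginosa culture filtrate used as stimulus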
HIF-2a inh = HIF-2a inhibition; 786-0 RCC cells HIF-2a reporter, luciferase luminescence, overnight; inhibition, % at 18.8 µM; actives 0.72% (n = 360,000);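 active means inhibition of the luminescence signal of 40% or more relative to plate controls, in a single-dose primary screen at 18.75 µM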
TWEAK Fn14 block = TWEAK-Fn14 signaling inhibition | actives 2% (n = 360,000) | TWEAK-stimulated Fn14 reporter cells, luciferase luminescence, 8 h | inhibition, % at 10 µM; in the data active means inhibition above about 50%
TROY signal inh = inhibitors of TROY-dependent NF-kB signaling; Q293 LMP1-TROYcd NF-kB luciferase reporter, 4 h; inhibition, % at 10 µM; actives 0.98% (n = 360,000);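 active means compounds whose plate-normalised and pattern-corrected inhibition of the luciferase reporter signal at the single screening dose is 50% or more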
Peg3 prom inh-1 = Peg3 promoter activity inhibition | actives 1.7% (n = 360,000) | HeLa PEG-Prom luciferase reporter, luminescence, overnight | inhibition, % at 20 µM | AID 588405;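 active means inhibition of at least 50% at 20 µM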
KKLEB tox = reduces viability of KKLEB cystic fibrosis airway cells; KKLEB CF airway cells viability, ATPlite luminescence, overnight; active compounds read low; cells stimulated with P. aeruginosa culture filtrate; activity change (cytotoxicity), % at 5 µM; actives 0.36% (n = 360,000); AID 602141;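 active means corrected activity change at or below -50% at 5 µM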
Peg3 prom inh-2 = confirmation of Peg3 promoter inhibitors; shares compounds with Peg3 prom inh-1; HeLa PEG-Prom luciferase reporter, luminescence, overnight; inhibition, % at 20 µM; actives 84% (n = 1,300);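 active means at 20 µM dose, 40% or more inhibition averaged across four replicates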
Each line names hits and unclear results; the compound was inactive in the other large screens (follow-up assays come after a bar, where shown). In the library only some 4% were active in any assay of this set; here they are far more common.

CN1CCN(c2ncnc3c2ncn3[C@H]2CN(Cc3ccco3)C[C@@H](CO)O2)CC1	none
CCCCC(=O)NC(c1ccc(N(CC)CC)cc1)c1ccc2cccnc2c1O (stereo not given)	Peg3 prom inh-1 59 | Peg3 prom inh-2 70
Cc1ccc(-n2c(C)nnc2SCC(=O)N(C)C2CCS(=O)(=O)C2)cc1 (stereo not given)	none
CC(=O)Nc1ccc(S(=O)(=O)NCC2CC3CCC2C3)cc1 (stereo not given)	none
O=C(COC(=O)CNC(=O)c1cccc(OC(F)F)c1)NNC(=O)c1ccccc1	none
COc1cccc(CNC(=O)c2cc3c(cc2Cl)N2CCCCCC2=NS3(=O)=O)c1	none
Cc1cc(/C=c2/sc3nc4ccccc4n3c2=O)c(C)n1-c1ccccn1	HIF-2a inh 75, TWEAK Fn14 block 83, TROY signal inh 75, Peg3 prom inh-1 75, KKLEB tox -54 | Peg3 prom inh-2 88
CC1(C)CC(NC(=O)c2cccc(S(=O)(=O)N(Cc3ccccc3)c3ccccc3)c2)CC(C)(C)N1	Peg3 prom inh-1 84 | Peg3 prom inh-2 92
COc1cccc(N2CCN(CC(=O)Nc3ccccc3C(=O)NCc3ccccc3)CC2)c1	Peg3 prom inh-1 57 | Peg3 prom inh-2 51
COc1ccc(CCNC(=O)C(=O)NCC2CCCN2S(=O)(=O)c2ccccc2)cc1OC (stereo not given)	Peg3 prom inh-1 56 | Peg3 prom inh-2 58
COc1ccc(-n2cc(-c3ccccc3)c3c(N4CCOCC4)ncnc32)cc1	CF NFkB block 94, Peg3 prom inh-1 61, KKLEB tox -100 | Peg3 prom inh-2 68
O=c1oc2ccccc2cc1-c1cn2ccccc2n1	HIF-2a inh 66, TWEAK Fn14 block 97, TROY signal inh 71, Peg3 prom inh-1 79, KKLEB tox -78 | Peg3 prom inh-2 65
O=C(NCc1cccc(C(F)(F)F)c1)c1csc([C@@H]2O[C@H](CO)[C@H](O)[C@H](O)[C@H]2O)n1	none
Cc1nc(N2CCC(C)CC2)c2c(C)c(C(=O)Nc3ccc4c(c3)OCCO4)sc2n1	none
CCN1C(=O)[C@H]2[C@@H](c3ccc(C(F)(F)F)cc3)N[C@]3(CCCN(Cc4ccc(Cl)cc4)C3=O)[C@H]2C1=O	none
CCCNC(=O)C1(C)CCCN(C(=O)c2ccc(OC(F)F)cc2)C1 (stereo not given)	none
CC1(C)Oc2cc3oc(-c4cc(O)cc(O)c4)cc3cc2CC1O (stereo not given)	TWEAK Fn14 block 76, TROY signal inh 80, Peg3 prom inh-1 59 | Peg3 prom inh-2 65
Cc1cccc(C(=O)O/N=C(\N)c2ccccn2)c1	TWEAK Fn14 block 102, TROY signal inh 85, Peg3 prom inh-1 56 | Peg3 prom inh-2 40
CCCn1c(C)cc(C(=O)Cn2nnc3ccccc3c2=O)c1C	none
CC1C(=O)OC2C1CCC1(C)C3(C)C(=O)C=CC213 (stereo not given)	none
O=S(=O)(c1ccc(Br)cc1Cl)N1CCN(CCO)CC1	none
CC(Oc1ccc(-c2ccccc2)cc1)C(=O)N/N=C/c1cccnc1 (stereo not given)	none
CN(C)CC1CCC/C(=C\c2ccc(OC(=O)/C=C/c3ccccc3)cc2)C1=O (stereo not given)	Peg3 prom inh-1 101 | Peg3 prom inh-2 100
COCCCNC(=O)c1ccc(Cn2c(=O)c3ccccc3n(Cc3ccccc3C#N)c2=O)cc1	Peg3 prom inh-1 54 | Peg3 prom inh-2 57
COCc1cccc(-c2csc(C(O)c3cccc(OC)c3)n2)c1 (stereo not given)	none
COC(=O)c1cn(-c2ccccc2)nc1-c1ccc(OC)cc1	none
COc1ccc(-c2csc(NC(=O)C3COc4ccccc4O3)n2)cc1OC (stereo not given)	Peg3 prom inh-1 66 | Peg3 prom inh-2 inactive
CCCN(CCC)CCCNC(=S)Nc1ccc2nc(N3CCCC3)cc(C)c2c1	Peg3 prom inh-1 51 | Peg3 prom inh-2 71
Nn1c(SCC(=O)NC2CCCCC2)nnc1-c1ccccc1F	none
O=C(Nc1ccccc1N1CCCC1)c1ccc([N+](=O)[O-])o1	none
O=C(/C=C/c1ccccc1)Nc1cccc(C(=O)O)c1	HIF-2a inh 87, Peg3 prom inh-1 85 | Peg3 prom inh-2 77
COc1ccc(-c2nc3ccccc3s2)cc1O	TWEAK Fn14 block 99, TROY signal inh 68, Peg3 prom inh-1 55, KKLEB tox -54 | Peg3 prom inh-2 inactive
CC(=O)Nc1cccc(-c2csc(Nc3cc(C)ccn3)n2)c1	none
CCOC(=O)N1CCN(C(C(=O)NC2CCCC2)C(C)C)CC1 (stereo not given)	none (no result: CF NFkB block, TWEAK Fn14 block, TROY signal inh, Peg3 prom inh-1, KKLEB tox)
CCCCC(=O)NC(c1ccccc1Cl)c1c(O)ccc2ccccc12 (stereo not given)	none
COc1cc(CN2CCNC(=O)C2CC(=O)N2CCCN(C(C)=O)CC2)cc(OC)c1 (stereo not given)	none
CC(C)c1ccc(-c2nc3ccccc3s2)cc1	HIF-2a inh 77, TWEAK Fn14 block 107, TROY signal inh 96, Peg3 prom inh-1 72, KKLEB tox -79 | Peg3 prom inh-2 83
O=C(C[C@@H]1C/C=C\C[C@@H](Cc2ccc(F)cc2)C(=O)OC[C@@H](Cc2ccccc2)NC1=O)N[C@H](CO)Cc1ccccc1	Peg3 prom inh-1 63 | Peg3 prom inh-2 inactive
Cc1oc(-c2ccccc2Cl)nc1CS(=O)CC(=O)NCCCN1CC(C)CC(C)C1 (stereo not given)	none
CCN(CC)CCN1C(=O)C2C(C(=O)Nc3cc(C)cc(C)c3)C3C=CC2(O3)C1C(=O)NC1CCCCC1 (stereo not given)	none
COc1ccccc1-c1noc(-c2ccncc2)n1	none
COc1ccc(NC(=O)Nc2nc(C(N)C3CCCCC3)cs2)cc1 (stereo not given)	Peg3 prom inh-1 54 | Peg3 prom inh-2 71
COc1ccc(-c2cc(C(F)F)n3ncc(C(=O)n4ccnc4C)c3n2)cc1	CF NFkB block 74, Peg3 prom inh-1 55 | Peg3 prom inh-2 95
COc1ccc(/C=N/Nc2nncc3ccccc23)cc1	Peg3 prom inh-1 56 | Peg3 prom inh-2 46
CN(C)CCNc1ccc2ncn3c4ccc(O)cc4c(=O)c1c23	HIF-2a inh 49, Peg3 prom inh-1 101 | Peg3 prom inh-2 71
COc1cc(C(=O)Nc2nc(OC)c(-c3ccccc3)c(OC)n2)cc(OC)c1OC	Peg3 prom inh-1 50 | Peg3 prom inh-2 43
COc1ccc(Cl)cc1C(=O)Nc1ccc(NC(C)=O)cc1	none
Cc1ncc([N+](=O)[O-])n1CC(=O)Nc1ccccc1Cl	none
CCC(=O)NC(c1ccc(OC)c(OC)c1)c1cc(Cl)c2cccnc2c1O (stereo not given)	Peg3 prom inh-1 55 | Peg3 prom inh-2 63
O=C(Nc1nc2cc3c(cc2s1)OCCO3)c1ccco1	HIF-2a inh 71, TWEAK Fn14 block 100, TROY signal inh 82, Peg3 prom inh-1 66 | Peg3 prom inh-2 62
